Screens as filed in PubChem.
This is a sample that favours compounds with a hit; in the whole collection about 1.4% have one here.
USP1 inh: Inhibitors of USP1/UAF1: Primary Screen | Ubiquitin carboxyl-terminal hydrolase 1 (Homo sapiens), O94782 | recombinant USP1/UAF1, Ub-Rhodamine cleavage fluorescence | Potency, µM (series often up to 57.1 µM), for inactives: at the top dose activity change, negative = inhibition, usual class: inhibitors | 390,000 compounds, 0.23% hits | AID 743255, 2014; also: % is scaled to controls: 0 for no effect and ±100 for the full control effect; nearly all actives have a fitted effect of over 60% in size
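USP1/UAF1 complex at 1 nM was preincubated with compound for 15 min at room temperature, then Ub-Rho substrate (150nM final) was added. Fluorescence (480/540 nm) was read kinetically, 6 reads every 60 seconds.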
EPAC1 agonist: qHTS for Agonist of cAMP-regulated guanine nucleotide exchange factor 3 (EPAC1): primary screen; EPAC1 agonist qHTS, biochemical assay; response scale: 100% = response to 6.5 mM cAMP; Potency, µM (highest dose often 154 µM), without a hit: at the top dose activation, actives largely listed as activators; 360,000 compounds, 0.073% hits; also: nearly all actives have a fitted effect of over 60% in size
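Read-out is the fluorescence drop as BODIPY-GDP leaves Rap1B (480 nm excitation, 540 nm emission), recorded every 5 minutes over 30 minutes. Reactions held 100 nM EPAC1, 250 nM Rap1B–BODIPY-GDP and 50 uM GDP, with 6.5 mM cAMP setting full activation.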
BRCA1 expr act: qHTS Assay to Identify Small Molecule Activators of BRCA1 Expression. MCF7-BRCA1-FFLuc reporter, luminescence, 48 h; response scale: scaled: vehicle 0%, 10 µM genistein 100%. Potency, µM (highest dose often 46.1 µM), for inactives: top-dose activation, actives largely listed as activators. 380,000 compounds, 1.1% hits. AID 624202, 2012; also: nearly all actives have a fitted effect of over 80% in size
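Luminescence from a BRCA1-driven firefly luciferase in MCF7 cells was the read-out, taken 15 min after substrate addition following 48 h compound exposure at 37 °C. Data were normalized to a 10 microM genistein control and DMSO vehicle.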
EPAC2 agonist: qHTS for Agonist of cAMP-regulated guanine nucleotide exchange factor 4 (EPAC2): primary screen; EPAC2 activation, biochemical qHTS; response scale: 100% = 6.5 mM cAMP response; Potency, µM (titrated, usually from 154 µM), inactives show at the top dose activation, hits mostly activators; 360,000 compounds, 0.079% hits; AID 720711, 2013; also: nearly all actives have a fitted effect of over 50% in size
Target sequence (Q8WZA2 whole entry, looked up): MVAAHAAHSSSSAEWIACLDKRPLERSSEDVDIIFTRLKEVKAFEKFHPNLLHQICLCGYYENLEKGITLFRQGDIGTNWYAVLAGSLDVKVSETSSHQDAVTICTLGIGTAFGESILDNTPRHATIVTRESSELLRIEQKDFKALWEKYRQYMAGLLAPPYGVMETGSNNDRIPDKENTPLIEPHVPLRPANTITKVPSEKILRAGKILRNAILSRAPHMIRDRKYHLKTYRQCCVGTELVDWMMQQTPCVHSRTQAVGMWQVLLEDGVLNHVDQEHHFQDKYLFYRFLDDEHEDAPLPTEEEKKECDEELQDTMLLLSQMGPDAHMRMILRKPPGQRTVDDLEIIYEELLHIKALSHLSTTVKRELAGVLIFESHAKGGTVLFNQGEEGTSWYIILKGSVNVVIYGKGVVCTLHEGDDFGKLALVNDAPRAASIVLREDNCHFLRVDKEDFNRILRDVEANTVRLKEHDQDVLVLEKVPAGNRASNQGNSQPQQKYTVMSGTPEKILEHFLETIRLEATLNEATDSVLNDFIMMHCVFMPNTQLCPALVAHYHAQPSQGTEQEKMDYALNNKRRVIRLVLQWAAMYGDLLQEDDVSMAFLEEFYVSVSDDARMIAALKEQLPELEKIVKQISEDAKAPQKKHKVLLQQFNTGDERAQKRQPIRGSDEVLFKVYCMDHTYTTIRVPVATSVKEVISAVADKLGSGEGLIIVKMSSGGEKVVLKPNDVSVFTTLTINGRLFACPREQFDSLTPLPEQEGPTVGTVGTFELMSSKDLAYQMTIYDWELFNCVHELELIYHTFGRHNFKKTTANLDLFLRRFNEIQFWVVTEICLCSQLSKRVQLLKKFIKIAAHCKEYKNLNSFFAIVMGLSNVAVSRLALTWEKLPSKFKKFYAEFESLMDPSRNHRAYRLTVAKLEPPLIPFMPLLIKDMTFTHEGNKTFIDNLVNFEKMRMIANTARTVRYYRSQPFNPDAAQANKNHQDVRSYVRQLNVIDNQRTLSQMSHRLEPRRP
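Nucleotide exchange monitored as fluorescence drop when BODIPY-GDP leaves Rap1B. Reaction: 100 nM EPAC2, 250 nM RAP1B-BODIPY-GDP, 50 uM GDP, room temperature, kinetic read over 30 min. Activity expressed relative to 6.5 mM cAMP.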
EPAC1 antagonist: qHTS for Antagonist of cAMP-regulated guanine nucleotide exchange factor 3 (EPAC1): primary screen; Rap guanine nucleotide exchange factor 3 (Homo sapiens), O95398; EPAC1 GEF assay, Rap1b-BODIPY-GDP exchange fluorescence; Potency, µM (top dose mostly 115 µM), for inactives: top-dose activity change, negative = inhibition, usual class: inhibitors; 360,000 compounds, 0.14% hits; AID 720709, 2013;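 also: plate controls were vehicle for no effect and positive control for full effect; nearly all actives have a fitted effect of over 50% in size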
EPAC2 antagonist: qHTS for Antagonist of cAMP-regulated guanine nucleotide exchange factor 2 (EPAC2): primary screen; Rap guanine nucleotide exchange factor 4 (Homo sapiens), Q8WZA2; EPAC2 GEF exchange of Rap1B-BODIPY-GDP, fluorescence; Potency, µM (top dose mostly 114 µM), inactives show at the top dose activity, negative = inhibition, usual class: inhibitors; 360,000 compounds, 0.18% hits; AID 720708, 2013; also: % is scaled to controls: 0 for no effect and ±100 for the full control effect; nearly all actives have a fitted effect of over 45% in size
Numbers without * were called inactive; ? = inconclusive; · = no result given; ! = not confirmed by another sample; [ ] = another dose, or the depositor's remark. Calls follow the shape of the dose curve; as a rule, active = well fitted curve in the direction sought with a large enough effect; inconclusive = small, poorly fitted or top-dose-only effect, or another doubt; inactive = no such curve, though single readings can be large; an effect the other way counts as inactive or inconclusive. Potency is read from the fitted curve at half-maximal effect.

SMILES | USP1 inh | EPAC1 agonist | BRCA1 expr act | EPAC2 agonist | EPAC1 antagonist | EPAC2 antagonist
CN(C)c1ccc(C(=O)C=Cc2ccc([N+](=O)[O-])cc2)cc1 | ? | 2% | 21% | 2% | 2% | -6%
O=C(NC1CCCC1)c1cc(-c2ccccc2O)on1 | -3% | 4% | 2.8µM* | 3% | -2% | 3%
CCOc1ccc(NC(=O)c2ccc3snnc3c2)cc1 | -21% | 1% | 7.9µM*! | 0% | 8% | 14%
Cc1ccc(-c2noc(-c3cccs3)n2)cc1 | -12% | 20% | -3% | 14% | 6% | -2%
CCC1Cc2[nH]c(=S)[nH]c(=O)c2C(c2ccc(F)cc2)O1 (stereo not given) | · | 8% | 9% | 9% | -4% | 5%
O=C(Nc1ccc2nc(-c3ccccc3)[nH]c2c1)c1cccs1 | 3% | -1% | 7.1µM* | 22% | -8% | -3%
O=C(Cc1cccs1)Nc1nc2ccccc2s1 | -8% | -1% | 7.1µM* | ? | 1% | 5%[57.1 µM]
CSc1ccccc1OCc1cc(C(=O)NC2CCOC2)no1 (stereo not given) | -11% | 10% | 13µM* | -2% | 4% | -20%
CCOC(=O)C1(C)CCCCN1C(=O)c1cccs1 (stereo not given) | · | -9% | 0% | 5% | 13% | -1%
COc1cccc(CNC(=O)CCn2c(=O)c3cccn3c3ccc(F)cc32)c1OC | 12% | · | · | · | · | ·
CC1Cc2cc(S(=O)(=O)CCC(=O)NCc3ccccc3Cl)ccc2N1C(=O)C1CC1 (stereo not given) | -8% | · | · | · | · | ·
CN1CCN(C(=O)c2cc(-c3ccccc3)on2)CC1 | 1% | 12% | 7.9µM* | 7% | 12% | 1%
COC(=O)c1ccc(N=Nc2ccccc2)cc1 | -4% | -2% | 10µM* | 7% | -9% | -16%
Nc1ccc2c(c1)C=C/C2=C\c1ccccc1 | · | · | 4µM* | · | · | ·
CCC(Oc1ccccc1)C(=O)Nc1ccccc1N1CCCC1 (stereo not given) | -19% | 9% | -10% | 13% | -25% | 50µM*
CC(=O)OCCCNc1cc(SCc2ccco2)c2nonc2c1[N+](=O)[O-] | 0% | 9% | -45% | -5% | ? | -9%
CCOc1ccc(-c2c(C)nn3c(C)c(C(=O)NCCc4ccccc4)cnc23)cc1OCC | -21% | · | · | · | · | ·
CCCNC(=O)C1(C)CCCN(Cc2ccc(-c3ccccc3)o2)C1 (stereo not given) | · | 2% | 0% | 1% | 8% | ?
O=C1CC(c2ccccc2)=Nc2ccc(Br)cc2N1 | -18% | -1% | -59% | 3% | -4% | -9%
CCCC[n+]1c(/C=C/c2c(OC)cc(OC)cc2OC)ccc2ccccc21 | · | · | -38% | · | · | ·
COc1ccc(CC(=O)NCc2cccc(Cl)c2)cc1S(=O)(=O)N1CCOCC1 | -18% | -6% | 2% | 10% | 3% | -3%
C/C(=N\OC(=O)c1ccc(Br)cc1)c1ccccn1 | -8% | 1% | -3% | 6% | 2% | 3%
COC(=O)c1cc(Cl)c(NC(=O)c2ccc(C(C)(C)C)cc2)cc1OC | -19% | -5% | 3.5µM* | 0% | 1% | -5%
Cc1ccc(-c2cc(N)n(-c3ccc(F)cc3)n2)cc1 | -8% | 7% | 5µM* | 4% | -20% | -4%
COC(=O)C1=C(C(=O)OC)[C@]2([C@H]3CC=CCN[C@@H](Cc4ccccc4)C(=O)N3Cc3ccccc3)C=C[C@H]1O2 | -26% | 6% | -21% | 4% | -2% | -20%
SMILES | USP1 inh | EPAC1 agonist | BRCA1 expr act | EPAC2 agonist | EPAC1 antagonist | EPAC2 antagonist
CC(C)(C)CNC(=O)c1cccc2c1C(=O)c1ccc(-c3cc4ccccc4o3)cc1S2(=O)=O | 17% | -6% | -5% | 100µM* | ? | -18%
O=C(Nc1ccc(OCC(=O)N2CCOCC2)cc1)Nc1cccc(Cl)c1 | -17% | 4% | 28% | 0% | 0% | 1%
CN(CC(=O)Nc1ccc(Cl)c(C(F)(F)F)c1)C(=O)c1ccc2c(c1)OCCO2 | -25% | 79µM* | -14% | 1% | -13% | -13%
CC1CCc2sc(C(=O)NC3CCCCC3)cc2C1 (stereo not given) | -17% | 8% | 11µM* | 3% | 11% | 1%
COC(=O)c1sc(-c2ccc(Cl)cc2)cc1NC(=O)c1ccccc1C(=O)O | -19% | 4% | 0% | -10% | ? | -18%
Cc1ccc(Cn2ccnc2C(=O)Nc2ccccc2)cc1 | -5% | 0% | 13µM* | 6% | -11% | -11%
Cc1ccc(C(=O)CSc2nsc(C)c2C#N)cc1 | -13% | 3% | 6.3µM* | 16% | -1% | 3%
CC1Cc2cc(-c3csc(N)n3)ccc2O1 (stereo not given) | -15% | -2% | 3.2µM* | -2% | -3% | 0%
O=C(Nc1ccc(NC(=O)C2CCCCC2)cn1)c1ccco1 | -3% | 2% | 95% | 10% | -8% | 1%
O=C(Nc1ccccc1Cl)OC1CCCCC1 | ? | -1% | 2% | 9% | -10% | -16%
Cc1nn(-c2ccccc2)c(N)c1Sc1cccc([N+](=O)[O-])c1 | -24% | -2% | ? | 7% | -9% | -10%[57.1 µM]
CCN1C(=O)N(S(=O)(=O)C(F)(F)F)[C@@H](c2ccccc2)C(C(=O)OC)=C1C | -23% | -20% | -3% | 3% | -9% | 32µM*
COC(=O)c1ccc(OCCOc2ccccc2)cc1 | -26% | -9% | 5% | 5% | -12% | 1%
C(#Cc1ccccc1)Cn1nnc2ccccc21 | -6% | -10% | 13µM* | 12% | -5% | -2%
C/C(=N/NC(=O)c1cc(C)[nH]n1)c1ccncc1 | 4% | 1% | 52% | 11% | -9% | 6%
CCN1CCN(CCCNC(=O)c2cc3c(=O)n(C)c4ccccc4c3s2)CC1 | -5% | · | · | · | · | ·
Cc1ccc(N=C2NC(=O)/C(=C/C=C/c3ccco3)S2)cc1 | -18% | -12% | -34% | -3% | 56µM* | 20%
